Data: the supplement of paper PMC11732987, “Enantioselective OTUD7B fragment discovery through chemoproteomics screening and high-throughput optimisation” (Communications Chemistry, 2025)
Values without a mark were called inactive.

Key:
Assay in all cases: log2 ratio of Biotin-Ahx-Ub-VS probe labelling (fragment/DMSO); higher = less target engagement (more negative = stronger competition), active = hit call of the paper (q ≤ 0.05, log2 ratio ≤ -1)
Conditions in all cases: compound concentration: 200 uM; treatment time: 3 h
ALG13 = biological target: T1, ALG13 (UniProt Q9NP73)
T1 sequence (whole entry): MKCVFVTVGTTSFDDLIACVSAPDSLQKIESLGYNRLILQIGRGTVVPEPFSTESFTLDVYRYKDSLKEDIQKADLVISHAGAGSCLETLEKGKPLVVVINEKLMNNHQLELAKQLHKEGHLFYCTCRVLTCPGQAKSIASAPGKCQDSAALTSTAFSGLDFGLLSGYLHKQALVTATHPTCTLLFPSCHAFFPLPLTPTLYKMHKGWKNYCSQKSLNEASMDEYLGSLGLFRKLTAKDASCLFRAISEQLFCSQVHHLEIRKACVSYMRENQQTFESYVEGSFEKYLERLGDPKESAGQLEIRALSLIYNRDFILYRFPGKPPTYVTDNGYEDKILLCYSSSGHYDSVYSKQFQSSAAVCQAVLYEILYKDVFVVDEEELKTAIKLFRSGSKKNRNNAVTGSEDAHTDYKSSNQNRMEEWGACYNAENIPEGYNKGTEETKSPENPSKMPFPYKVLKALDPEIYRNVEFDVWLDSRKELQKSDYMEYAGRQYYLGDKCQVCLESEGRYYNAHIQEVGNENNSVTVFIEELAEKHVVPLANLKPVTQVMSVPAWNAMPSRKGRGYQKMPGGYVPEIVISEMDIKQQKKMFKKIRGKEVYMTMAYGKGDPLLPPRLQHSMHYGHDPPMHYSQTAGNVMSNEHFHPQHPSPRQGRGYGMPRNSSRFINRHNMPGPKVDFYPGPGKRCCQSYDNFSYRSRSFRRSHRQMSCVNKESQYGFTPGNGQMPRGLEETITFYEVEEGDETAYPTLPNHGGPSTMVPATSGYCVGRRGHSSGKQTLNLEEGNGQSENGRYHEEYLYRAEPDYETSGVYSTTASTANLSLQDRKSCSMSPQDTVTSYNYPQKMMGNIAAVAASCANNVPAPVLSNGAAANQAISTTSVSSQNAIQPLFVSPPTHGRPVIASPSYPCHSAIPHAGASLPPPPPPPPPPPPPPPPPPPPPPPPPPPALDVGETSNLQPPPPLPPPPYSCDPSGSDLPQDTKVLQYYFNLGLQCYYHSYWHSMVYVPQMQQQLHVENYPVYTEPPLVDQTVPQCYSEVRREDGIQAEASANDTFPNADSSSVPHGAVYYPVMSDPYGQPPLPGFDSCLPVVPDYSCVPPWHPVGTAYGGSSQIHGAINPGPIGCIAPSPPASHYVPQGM
Method in brief: (§1)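 Labelling with Biotin-Ahx-Ub-VS (0.5 µM final, 1 h) followed a 3 h triplicate treatment of HEK293T lysate (495 µg per sample, Tris/CHAPS/IGEPAL buffer with protease inhibitors) with fragment at 200 µM or vehicle. Labelled DUBs were NeutrAvidin-enriched, digested with LysC and trypsin, and run by diaPASEF LC-MS/MS. The values, average log2 fragment/vehicle ratios by unpaired t-test, come from global-median-normalised Spectronaut label-free quantities. Proteins with ≥2 unique peptides were used.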

ATXN3 = ATXN3 (UniProt P54252)
Sequence of ATXN3 (P54252 whole entry): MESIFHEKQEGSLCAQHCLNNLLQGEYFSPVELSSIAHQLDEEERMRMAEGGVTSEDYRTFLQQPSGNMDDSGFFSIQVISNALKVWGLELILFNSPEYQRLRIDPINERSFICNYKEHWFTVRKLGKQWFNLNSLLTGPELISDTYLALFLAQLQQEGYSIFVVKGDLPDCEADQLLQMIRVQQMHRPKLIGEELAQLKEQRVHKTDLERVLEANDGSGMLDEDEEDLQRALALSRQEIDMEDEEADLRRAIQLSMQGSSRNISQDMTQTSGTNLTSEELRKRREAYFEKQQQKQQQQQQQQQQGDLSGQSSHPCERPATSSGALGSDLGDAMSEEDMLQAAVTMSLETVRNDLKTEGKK
Method in brief: as §1

BAP1 = biological target: T2, BAP1 (UniProt Q92560)
T2 sequence (whole entry): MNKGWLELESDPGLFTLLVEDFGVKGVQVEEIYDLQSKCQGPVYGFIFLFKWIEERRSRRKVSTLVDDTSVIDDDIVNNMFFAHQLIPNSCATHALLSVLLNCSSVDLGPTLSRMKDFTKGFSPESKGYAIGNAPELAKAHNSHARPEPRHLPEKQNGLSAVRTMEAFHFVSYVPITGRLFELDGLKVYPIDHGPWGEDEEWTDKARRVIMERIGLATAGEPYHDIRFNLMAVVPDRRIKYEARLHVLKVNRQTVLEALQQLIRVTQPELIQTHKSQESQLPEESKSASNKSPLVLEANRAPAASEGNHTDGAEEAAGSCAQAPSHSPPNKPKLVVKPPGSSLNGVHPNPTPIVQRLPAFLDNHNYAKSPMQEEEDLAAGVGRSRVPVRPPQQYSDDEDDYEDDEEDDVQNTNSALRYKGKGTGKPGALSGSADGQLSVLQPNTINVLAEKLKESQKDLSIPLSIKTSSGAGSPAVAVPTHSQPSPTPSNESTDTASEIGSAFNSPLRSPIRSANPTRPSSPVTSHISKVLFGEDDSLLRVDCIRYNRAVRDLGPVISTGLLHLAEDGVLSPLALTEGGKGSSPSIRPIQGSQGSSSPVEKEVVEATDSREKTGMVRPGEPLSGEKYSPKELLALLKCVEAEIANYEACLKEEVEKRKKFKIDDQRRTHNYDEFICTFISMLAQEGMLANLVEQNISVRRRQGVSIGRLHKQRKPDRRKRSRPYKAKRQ
Method in brief: as §1

EIF3F = EIF3F (UniProt O00303)
Sequence of EIF3F (O00303 whole entry): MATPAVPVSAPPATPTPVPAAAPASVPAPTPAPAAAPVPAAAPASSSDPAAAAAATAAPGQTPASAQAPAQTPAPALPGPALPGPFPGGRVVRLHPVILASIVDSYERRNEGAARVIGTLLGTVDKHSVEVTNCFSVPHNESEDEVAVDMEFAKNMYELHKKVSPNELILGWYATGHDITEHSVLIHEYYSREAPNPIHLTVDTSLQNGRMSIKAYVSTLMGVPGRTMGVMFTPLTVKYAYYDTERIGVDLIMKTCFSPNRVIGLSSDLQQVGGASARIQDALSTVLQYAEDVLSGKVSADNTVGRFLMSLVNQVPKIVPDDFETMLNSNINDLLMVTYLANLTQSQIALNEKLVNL
Method in brief: as §1

EIF3H = EIF3H (UniProt O15372)
Sequence of EIF3H (O15372 whole entry): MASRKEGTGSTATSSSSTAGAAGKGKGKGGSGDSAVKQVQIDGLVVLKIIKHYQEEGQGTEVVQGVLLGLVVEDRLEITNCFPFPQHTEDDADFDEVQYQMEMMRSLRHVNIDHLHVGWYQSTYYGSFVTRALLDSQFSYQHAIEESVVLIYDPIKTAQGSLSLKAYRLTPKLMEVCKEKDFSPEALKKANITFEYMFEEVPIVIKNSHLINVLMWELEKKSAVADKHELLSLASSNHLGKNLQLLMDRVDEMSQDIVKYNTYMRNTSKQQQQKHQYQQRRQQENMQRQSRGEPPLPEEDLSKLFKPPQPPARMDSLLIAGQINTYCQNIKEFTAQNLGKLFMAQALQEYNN
Method in brief: as §1

FAM105A = biological target: T3, FAM105A (UniProt Q9NUU6)
T3 sequence (whole entry): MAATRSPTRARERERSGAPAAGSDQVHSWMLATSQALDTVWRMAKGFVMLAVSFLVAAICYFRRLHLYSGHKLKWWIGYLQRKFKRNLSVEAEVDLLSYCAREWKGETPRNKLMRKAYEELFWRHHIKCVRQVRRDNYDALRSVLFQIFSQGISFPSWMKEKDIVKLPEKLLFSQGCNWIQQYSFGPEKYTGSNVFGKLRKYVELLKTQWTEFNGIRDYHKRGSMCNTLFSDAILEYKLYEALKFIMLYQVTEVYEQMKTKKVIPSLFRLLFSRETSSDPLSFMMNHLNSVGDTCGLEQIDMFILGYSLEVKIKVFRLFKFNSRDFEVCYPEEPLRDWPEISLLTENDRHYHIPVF
Method in brief: as §1

OTUB1 = OTUB1 (UniProt Q96FW1)
Sequence of OTUB1 (Q96FW1 whole entry): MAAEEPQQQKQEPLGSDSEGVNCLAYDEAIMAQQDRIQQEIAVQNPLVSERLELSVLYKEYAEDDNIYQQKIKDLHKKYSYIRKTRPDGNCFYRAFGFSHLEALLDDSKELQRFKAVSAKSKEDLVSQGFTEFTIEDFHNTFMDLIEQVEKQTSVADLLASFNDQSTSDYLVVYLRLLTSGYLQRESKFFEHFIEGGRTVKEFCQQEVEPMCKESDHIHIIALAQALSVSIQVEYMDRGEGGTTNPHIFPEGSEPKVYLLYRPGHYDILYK
Method in brief: as §1

OTUD4 = biological target: T4, OTUD4 (UniProt Q01804)
T4 sequence (whole entry): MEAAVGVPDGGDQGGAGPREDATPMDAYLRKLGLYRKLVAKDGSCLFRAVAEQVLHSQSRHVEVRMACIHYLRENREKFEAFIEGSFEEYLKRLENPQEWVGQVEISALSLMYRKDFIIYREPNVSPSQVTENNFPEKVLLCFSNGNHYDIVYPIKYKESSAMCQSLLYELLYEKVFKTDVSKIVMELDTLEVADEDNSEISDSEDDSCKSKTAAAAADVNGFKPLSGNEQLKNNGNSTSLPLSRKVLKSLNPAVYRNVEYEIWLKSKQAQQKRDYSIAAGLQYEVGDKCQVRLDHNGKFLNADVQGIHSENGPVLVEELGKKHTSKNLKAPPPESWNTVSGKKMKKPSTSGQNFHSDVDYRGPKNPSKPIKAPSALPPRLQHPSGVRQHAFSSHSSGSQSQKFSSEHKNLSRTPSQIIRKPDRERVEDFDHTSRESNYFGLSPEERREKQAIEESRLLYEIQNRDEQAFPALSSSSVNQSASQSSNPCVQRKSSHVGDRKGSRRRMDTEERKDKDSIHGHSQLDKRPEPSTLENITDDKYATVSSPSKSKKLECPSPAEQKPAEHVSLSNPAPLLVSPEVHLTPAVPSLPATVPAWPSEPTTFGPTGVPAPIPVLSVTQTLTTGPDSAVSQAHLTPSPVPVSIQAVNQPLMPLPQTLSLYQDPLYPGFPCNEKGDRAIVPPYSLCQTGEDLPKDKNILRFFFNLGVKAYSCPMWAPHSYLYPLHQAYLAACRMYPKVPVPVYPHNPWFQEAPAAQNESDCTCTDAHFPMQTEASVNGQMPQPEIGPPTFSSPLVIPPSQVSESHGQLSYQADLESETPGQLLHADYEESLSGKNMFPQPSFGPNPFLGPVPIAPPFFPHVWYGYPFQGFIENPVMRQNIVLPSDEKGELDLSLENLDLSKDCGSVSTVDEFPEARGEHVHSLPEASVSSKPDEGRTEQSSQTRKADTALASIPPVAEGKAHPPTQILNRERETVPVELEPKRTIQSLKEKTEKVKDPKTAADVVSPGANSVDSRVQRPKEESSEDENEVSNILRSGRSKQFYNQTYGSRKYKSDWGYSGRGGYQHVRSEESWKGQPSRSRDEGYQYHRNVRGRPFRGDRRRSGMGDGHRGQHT
Method in brief: as §1

OTUD5 = biological target: T5, OTUD5 (UniProt Q96G74)
T5 sequence (whole entry): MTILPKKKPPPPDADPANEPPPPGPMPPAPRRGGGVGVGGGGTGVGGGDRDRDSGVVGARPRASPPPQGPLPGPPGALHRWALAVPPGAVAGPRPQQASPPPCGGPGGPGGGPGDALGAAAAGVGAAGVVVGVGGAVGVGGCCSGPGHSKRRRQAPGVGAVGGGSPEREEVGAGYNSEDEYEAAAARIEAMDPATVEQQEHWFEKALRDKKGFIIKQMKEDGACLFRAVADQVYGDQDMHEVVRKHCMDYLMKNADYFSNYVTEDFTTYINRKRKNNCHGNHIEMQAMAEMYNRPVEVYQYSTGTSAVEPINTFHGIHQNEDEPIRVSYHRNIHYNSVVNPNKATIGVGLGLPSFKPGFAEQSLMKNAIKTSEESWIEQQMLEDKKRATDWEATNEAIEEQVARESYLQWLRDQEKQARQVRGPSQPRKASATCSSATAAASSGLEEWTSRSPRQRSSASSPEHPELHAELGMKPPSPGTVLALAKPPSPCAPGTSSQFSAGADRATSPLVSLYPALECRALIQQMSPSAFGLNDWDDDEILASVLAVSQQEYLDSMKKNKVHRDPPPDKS
Method in brief: as §1

CC(NC(=O)CCl)c1ccc2[nH]ncc2c1 (centres undefined)
log2 ratio of Biotin-Ahx-Ub-VS probe labelling (ALG13): 0.186 | log2 ratio of Biotin-Ahx-Ub-VS probe labelling (ATXN3): -0.431 | log2 ratio of Biotin-Ahx-Ub-VS probe labelling (BAP1): -3.42 (active) | log2 ratio of Biotin-Ahx-Ub-VS probe labelling (EIF3F): -0.607 | log2 ratio of Biotin-Ahx-Ub-VS probe labelling (EIF3H): -0.275 | log2 ratio of Biotin-Ahx-Ub-VS probe labelling (FAM105A): -0.234 | log2 ratio of Biotin-Ahx-Ub-VS probe labelling (OTUB1): -0.374 | log2 ratio of Biotin-Ahx-Ub-VS probe labelling (OTUD4): -0.637 | log2 ratio of Biotin-Ahx-Ub-VS probe labelling (OTUD5): -0.509
